Results on 31 compounds are retold here after ChEMBL document CHEMBL2218924, “A broad activity screen in support of a chemogenomic map for kinase signalling research and drug discovery” (Biochem J, 2013).

In the assay the target is BDNF/NT-3 growth factors receptor (Homo sapiens) (UniProt Q16620). The following applies: at 10 µM.
BDNF/NT-3 growth factors receptor (Homo sapiens), sequence (Q16620 32-822 limits assumed): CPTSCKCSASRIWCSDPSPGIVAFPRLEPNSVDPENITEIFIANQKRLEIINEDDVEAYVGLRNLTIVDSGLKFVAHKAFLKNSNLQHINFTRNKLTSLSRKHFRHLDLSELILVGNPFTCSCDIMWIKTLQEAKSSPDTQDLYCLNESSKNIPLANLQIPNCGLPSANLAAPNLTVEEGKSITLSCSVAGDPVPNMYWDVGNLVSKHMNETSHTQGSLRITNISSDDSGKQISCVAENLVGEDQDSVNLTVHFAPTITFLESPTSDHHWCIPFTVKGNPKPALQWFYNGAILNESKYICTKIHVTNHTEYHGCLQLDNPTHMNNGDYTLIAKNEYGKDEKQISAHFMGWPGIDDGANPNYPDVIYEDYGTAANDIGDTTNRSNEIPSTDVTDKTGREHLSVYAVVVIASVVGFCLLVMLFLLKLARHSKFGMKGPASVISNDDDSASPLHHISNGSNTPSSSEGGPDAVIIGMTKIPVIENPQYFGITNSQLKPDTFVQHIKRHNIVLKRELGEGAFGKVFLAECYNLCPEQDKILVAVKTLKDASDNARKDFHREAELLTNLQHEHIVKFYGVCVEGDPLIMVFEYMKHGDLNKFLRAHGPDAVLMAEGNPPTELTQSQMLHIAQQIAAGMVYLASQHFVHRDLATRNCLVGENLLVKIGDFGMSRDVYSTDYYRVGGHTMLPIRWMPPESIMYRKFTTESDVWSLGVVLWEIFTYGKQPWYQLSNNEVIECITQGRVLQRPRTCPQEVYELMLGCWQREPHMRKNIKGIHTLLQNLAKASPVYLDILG
Consider `Cn1nc2c3c(cccc31)C(=O)c1ccccc1-2`, for which the residual activity worked out at 66%.

Turning to `COc1ccc(CNc2nc(N(CCO)CCO)nc3c2ncn3C(C)C)cc1`, the residual activity was found to be 96%. In the case of `CO[C@@H]1[C@H](N(C)C(=O)c2ccccc2)C[C@H]2O[C@]1(C)n1c3ccccc3c3c4c(c5c6ccccc6n2c5c31)C(=O)NC4`, the residual activity is -12%.

For `C[C@@H](N)[C@H]1CC[C@H](C(=O)Nc2ccncc2)CC1`, the residual activity worked out at 99%. On to `Cc1cc(Nc2nc(-c3ccccc3)nc3ccccc23)n[nH]1`, for which the residual activity stood at 0%. As to `O=C1Nc2ccc(Br)cc2/C1=C\c1cc2c([nH]1)CCCC2`, the residual activity was 44%. The figure for `Cc1cc2ncc(-c3ccccc3)nc2cc1C` is 53%. As for `CCN(CC)C(=O)c1ccc(Nc2nc(OCC3CCCCC3)c3nc[nH]c3n2)cc1`, the residual activity stood at 2%.

On to `O=C1c2ccccc2-[n+]2ccc3c([nH]c4ccccc43)c21`, for which the residual activity was 89%. In the case of `Cc1ccc(S(=O)(=O)/C=C/C#N)cc1`, the residual activity is 105%. Turning to `c1ccc2c(-c3ccncc3)c[nH]c2c1`, the residual activity amounted to 110%.

In the case of `N#CCCc1ccc2c(c1)-c1[nH]c3ccc([N+](=O)[O-])cc3c1CC(=O)N2`, the residual activity came out at 65%. With `c1ccc(-c2n[nH]c3c2oc2ccccc23)cc1`, the residual activity was -3%. Take `Nc1cccc(-c2cc3c(Oc4cccc(O)c4)ncnc3[nH]2)c1`: the residual activity turned out to be 44%. With `COc1ccc(S(=O)(=O)N(CCO)c2ccccc2CN(C)C/C=C/c2ccc(Cl)cc2)cc1`, the residual activity worked out at 61%.

For `O=C1Nc2ccccc2/C1=C1/Nc2ccccc2/C1=N\OCCC(O)CO` (stereo unspecified), the residual activity amounted to 0%.

On to `COc1cc2ncnc(Nc3ccc(NC(=O)c4ccccc4)cc3)c2cc1OC`, for which the residual activity is 21%. For `N#Cc1cnc2cnc(NCc3cccnc3)cc2c1Nc1ccc(F)c(Cl)c1`, the residual activity stood at 1%. `Ic1cccc(CSc2nnc(-c3ccncc3)o2)c1`: the residual activity came to 28%. Regarding `O=C(Nc1cccc(Nc2cc(Nc3cccc(C(F)(F)F)c3)ncn2)c1)C1CC1`, the residual activity was determined as 37%. For the compound `O=[N+]([O-])c1ccc(-c2nc(-c3ccc(F)cc3)c(-c3ccncc3)[nH]2)cc1`, the residual activity was determined as 107%. Take `N#CC(C#N)=C(N)/C(C#N)=C/c1ccc(O)cc1`: the residual activity came to 116%. Then `O=Nc1c(-c2c(O)[nH]c3ccccc23)[nH]c2ccccc12`, with 0%; and `CN(C)CCCn1cc(C2=C(c3c[nH]c4ccccc34)C(=O)NC2=O)c2ccccc21`, with 14%.

As to `O=C1Nc2cc(Br)ccc2/C1=C1/Nc2ccccc2/C1=N\O`, the residual activity was -1%. Regarding `COc1cc2ncc(-c3ccccc3)nc2cc1OC`, the residual activity stood at 37%. Turning to `O=C1NC(=O)/C(=C/c2ccc3c(c2)OC(F)(F)O3)S1`, the residual activity worked out at 24%.

Take `CC(=O)c1ccc(N2CCOCC2)cc1O`: the residual activity is 108%. The figure for `Nc1n[nH]c2nnc(-c3c(-c4ccccc4)nn4ccccc34)cc12` is 52%. Then `Nc1nc(Nc2ccc(S(N)(=O)=O)cc2)nn1C(=S)Nc1c(F)cccc1F`, with 0%. Then `Cn1cnc2cc3c(Nc4cccc(Br)c4)ncnc3cc21`, with 68%.

For orientation: residual activity means the signal under treatment as a percentage of the control signal.
